CDC25B-CDK2 inh = human CDC25B-CDK2/CyclinA binding inhibition; AID 1259370; P30305+P24941; z-score (test concentration not listed); hit rate 0.72% among 94,000; HTRF CDC25B-CDK2/CyclinA binding, anti-His/anti-Flag; stronger effect = higher value; in the data active = z-score above about 3.2
HIV TAR-Tat = HIV-1 TAR-Tat binding disruption. HIV-1 TAR RNA, Tat peptide displacement FRET; stronger effect = higher value. z-score (test concentration not listed). hit rate 0.6% among 100,000; active = z-score of 3 or more in at least 2 runs
* hit, by the source's call; x = no result shown. The list is not random: actives were taken first. Their share in the collection is about 0.86%.

SMILES	CDC25B-CDK2 inh	HIV TAR-Tat
COc1ccc(NC(=O)Nc2nnc(CC(=O)Nc3ccc(C)cc3)s2)cc1	5.5*	x
CCCCc1cc2c(s1)SCC(=O)N2CC(=O)NCc1ccco1	x	0.98
Cc1ccc(CN(C(=O)c2oc3cc(C)c(C)cc3c2C)c2ccccn2)o1	-2.1	1.8
COC(=O)CC(C(=O)OC)P(=O)(O)CN(C)S(C)(=O)=O (stereo not given)	4.5*	x
O=C(Nc1ccc(-c2nc3ccccc3o2)cc1)c1nc(-n2cnnc2)ccc1Br	x	7.2*
CSc1ccc(C2C(C#N)=C(N)OC3=C2CCc2ccccc23)cc1 (stereo not given)	7.5*	x
CCC1CN(C(=O)NCc2ccco2)c2ccccc2O1 (stereo not given)	x	1.8
COC(=O)c1c(-n2cccc2)sc(C)c1C	-1.5	0.12
CC1=C(c2cccc(Br)c2)S(=O)(=O)NC1=NCc1ccccc1	-1.8	-0.15
COC(=O)C1=C(C)Nc2[nH]c(=O)[nH]c(=O)c2C1c1ccc(Br)cc1 (stereo not given)	3.6*	1.1
COCCNc1cc(N2CCN(C)CC2)c2noc3c2c1C(=O)c1ccccc1-3	-2.5	1.6
O=C(Cn1nc2c3ccccc3n(Cc3ccccc3)cc-2c1=O)NCCCc1ccccc1	x	-1.1
O=C(NCC1CCCO1)c1cccc(C(=O)NCC2CCCO2)n1 (stereo not given)	1.1	1.8
N#CC1=C2SCN(c3ccc(F)cc3)CN2C(=O)CC1c1cccc(Br)c1 (stereo not given)	3.3*	-1.8
O=C(C1CCCN(c2ncnc3c2nc2n3CCCCC2)C1)N1CCCc2ccccc21 (stereo not given)	x	0.19
Cc1cc2c(cc3n2CC(C)(C(=O)NC2CCCCC2)N(C2CCCCC2)C3=O)o1 (stereo not given)	x	2.8
CC1(C)CC(=O)C2=C(C1)Nc1ccccc1NC2c1cccc2ccccc12 (stereo not given)	13*	x
CN(C(=O)CSc1nc(-c2ccc3c(c2)OCO3)nc2cc(=O)[nH]n12)c1ccccc1	x	2.8
Cc1nn(-c2ccc(F)cc2)c(-n2cccc2)c1C(=O)N1CCc2ccccc21	x	0.33
COc1cc(-c2oc3cc(O)cc(O)c3c(=O)c2O)ccc1O	x	1.8
c1ccc(NC2=Nc3scc[n+]3[B-](c3ccccc3)(c3ccccc3)S2)cc1	-1.9	x
CCc1ccccc1N1CSC2=C(C#N)C(c3cccc(F)c3)CC(=O)N2C1 (stereo not given)	6.3*	-1.2
O=C(Nc1cccc(C(=O)Nc2ccc(S(=O)(=O)O)c3cc(S(=O)(=O)O)cc(S(=O)(=O)O)c23)c1)Nc1cccc(C(=O)Nc2ccc(S(=O)(=O)O)c3cc(S(=O)(=O)O)cc(S(=O)(=O)O)c23)c1	4.6*	x
COC(=O)c1[nH]c2sc3c(c2c1N)CCCC3	14*	7*
FC(F)(F)C(=C(N=C(Cl)SOCc1ccccc1)C(F)(F)C(F)(F)F)C(F)(F)F	3.1	x
SMILES	CDC25B-CDK2 inh	HIV TAR-Tat
CC(=O)NC1=NN(C(C)=O)C(c2ccc([N+](=O)[O-])o2)S1 (stereo not given)	-1.1	1.8
O=C1c2ccccc2C(=O)N1c1cccc(-c2csc(Nc3cccc4ccccc34)n2)c1	19*	x
O=C1CN(Cc2ccc(Cl)cc2)S(=O)(=O)c2ccccc2N1Cc1ccccc1F	x	1.7
O=C(c1nc2ccccc2nc1Cl)N1CCN(c2ccccn2)CC1	-1.2	0.74
CCc1nn2c(=O)cc(COc3ccc(C)c(C)c3)nc2s1	-1.5	0.78
Brc1ccc(C2CC(c3cccs3)n3nnnc3N2)cc1 (stereo not given)	x	0.61
CCOC(=O)c1cnn(-c2ccccc2)c1NC(=O)CSc1nc2ccccc2s1	19*	x
CC(C)(C)NC(=O)c1cccc(N2C(=O)c3cccc([N+](=O)[O-])c3C2=O)c1	0.16	x
O=C1c2cccc(O)c2C(=O)c2c(O)cccc21	x	3.1
Cc1cccc(Nc2nc3ccc(C)cc3n3nnnc23)c1	-0.56	1.5
Cc1ccc(C)n1-c1ccc(Br)cc1C(=O)O	-0.62	19*
NCCCn1c(-c2ccncc2)nc2cccnc21	x	0.72
CC(C)Nc1cc(N2CCN(CCO)CC2)c2noc3c2c1C(=O)c1ccccc1-3	0.08	9.5*
Cc1c(C(=O)O)sc2ncnc(NCCc3ccco3)c12	x	0.32
O=c1c(-c2ccc(O)cc2)coc2cc(O)cc(O)c12	-2.5	3.1
Cc1c(NC(=O)CCc2nc(-c3cccs3)no2)c(=O)n(-c2ccccc2)n1C	-0.67	0.38
O=C(Nc1ccc2c(c1)nc1n2CCN(C2CCCCC2)C1)c1ccco1	7.1*	31*
C=CCn1c(SC)nc2sc3c(c2c1=O)CCCC3	-1.1	1
CSc1ccccc1N1C(=O)C2C3C=CC(C3)C2C1=O (stereo not given)	-1.4	x
CC(=O)Nc1nc(C)c(-c2csc(Nc3ccc(Cl)cc3)n2)s1	-0.18	-0.3
CN(C)c1cc(-c2cccc([N+](=O)[O-])c2)oc(=O)c1Cl	-1.3	x
O=c1cc(COc2ccc(Cl)cc2)nc2sc(-c3ccco3)nn12	-0.91	36*
CCOC(=O)c1nc(N)c(=O)n(-c2ccc(C)cc2)n1	-7.1	x
O=C(NCCO)c1ccc2nc3c4ccccc4c4ccccc4c3nc2c1	8.2*	x
COc1ccc(CN2CSC3=C(C#N)C(c4cccc(OC)c4)CC(=O)N3C2)cc1 (stereo not given)	7.6*	-0.14
SMILES	CDC25B-CDK2 inh	HIV TAR-Tat
CCOc1ccc2nc(NC(=O)c3cc4ccc5cccnc5c4[nH]3)sc2c1	x	1
O=c1c(NCCC2=CCCCC2)nccn1-c1ccc(F)c(F)c1	x	-3.3
COc1ccc(N2CCN(C(=O)c3ccc(N4CCSc5ncccc54)s3)CC2)cc1	x	1.2
CCOC(=O)c1nn(-c2ccc(Cl)cc2)c(=O)c(C#N)c1C	-1.2	0.3
CCOC(=O)c1c(NC(=O)c2noc(C(C)C)c2[N+](=O)[O-])sc2c1CCCC2	-1.8	2.1
CC1CCN(c2cc(NC(C)C)c3c4c(onc24)-c2ccccc2C3=O)CC1	-0.91	2.3
CCC(C(=O)Nc1cccc(F)c1)n1nc(C)c2sc3ccccc3c2c1=O (stereo not given)	-1.5	2.6
O=C(O)c1cc2ncc(Br)cn2n1	x	18*
O=c1oc(Cc2ccccc2)nc2scc(-c3ccccc3)c12	0	0.84
CC1(C)CC(=O)C2=C(C1)NC(=S)NC2c1ccc(F)cc1 (stereo not given)	0.49	x
COCCNC(=O)Cn1ncn2nc(-c3ccco3)cc2c1=O	0.42	1.3
O=C(O[C@@H]1Cc2c(O)cc(O)cc2O[C@@H]1c1cc(O)c(=O)c2c(O)c(O)cc([C@H]3Oc4cc(O)cc(O)c4C[C@H]3OC(=O)c3cc(O)c(O)c(O)c3)c2c1)c1cc(O)c(O)c(O)c1	x	26*
COC(=O)CSc1ccc2nnc(-c3ccc(OC)cc3)n2n1	-2.5	x
Cc1[nH]c(=O)[nH]c(=O)c1S(=O)(=O)Nc1ccc(-c2ccno2)cc1	x	1
Cc1c(C(=O)O)sc2ncnc(NC(C)C)c12	x	0.33
COc1cc(Br)cc2cc3c(=O)n(-c4ccccc4)nc-3oc12	-0.55	1.9
Cc1nc2cc(Nc3nnc(-c4ccc(Cl)cc4)c4ccccc34)ccc2n1C	14*	x
O=C1CCC(=O)N1CCCn1c2ccccc2c2nc3ccccc3nc21	14*	1
COC(=O)C(CCSC)NC(=O)c1c(C)oc2ncnc(N3CCCCC3)c12 (stereo not given)	x	1.9
Cn1c(=O)c(=O)n(C)c2cc(S(=O)(=O)N3CCCC3)ccc21	-1	-0.97
CCN1CCN(c2cc(NC(C)C)c3c4c(onc24)-c2ccccc2C3=O)CC1	-1.8	5.7*
CN1CCN(c2cc(Nc3ccc4c(c3)OCO4)c3c4c(onc24)-c2ccccc2C3=O)CC1	10*	-7

Compound activity as filed in PubChem.
